Measured values: PubChem BioAssay (NCI)
This is part of a sample that, as a whole, favours compounds with a hit. Of some 83,000 tested, about 20% had one in any assay.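 Assay: single dose, 48 h. Readout: percent growth (0 = no net growth; negative = cell death). Active: <10.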 Values without a mark were called inactive. Activity calls are given as the source filed them.

What was measured:
Assay in all cases: NCI-60 one-dose screen, 48 h (100 = growth as untreated, 0 = no growth, -100 = all killed)
Settings in all cases: 10 µM unless noted
[1] = system: SR leukemia
[2] = system: RPMI-8226 leukemia
[3] = system: OVCAR-8 ovarian
[4] = system: OVCAR-5 ovarian
[5] = system: OVCAR-4 ovarian
[6] = system: SK-OV-3 ovarian
[7] = system: IGROV1 ovarian
[8] = system: OVCAR-3 ovarian
[9] = system: HS 578T breast
[10] = system: NCI/ADR-RES ovarian
[11] = system: T-47D breast
[12] = system: BT-549 breast
[13] = system: MDA-MB-435 melanoma
[14] = system: SW-620 colon
[15] = system: MCF7 breast
[16] = system: HCT-116 colon
[17] = system: HCC-2998 colon
[18] = system: KM12 colon

Row | Compound | growth [1] | growth [2] | growth [3] | growth [4] | growth [5] | growth [6] | growth [7] | growth [8] | growth [9] [%] | growth [10] | growth [11] | growth [12] | growth [13] | growth [14] | growth [15] | growth [16] | growth [17] | growth [18]
1 | CC(C)c1cccc(C#N)c1 | 97.1% | 106% | 95.1% | 112% | 101% | 106% | 115% | 111% | 101 | 91% | 95.7% | 102% | 101% | 107% | 95.1% | 101% | 102% | 111%
2 | COc1ccccc1CNCCCN1C(=O)c2ccc3c4c(ccc(c24)C1=O)C(=O)N(CCCNCCCN)C3=O | 10% | 17.5% | -24.4% (active) | 37.9% | -99.3% (active) | 34.7% | -2.92% (active) | -19.3% (active) | 30.7 | 33.7% | -21.6% (active) | 55% | -69.4% (active) | -7.85% (active) | -42.7% (active) | -1.03% (active) | -5.58% (active) | 1.76% (active)
3 | COc1cc(C2CC(c3ccc(Cl)cc3)=NN2C(C)=O)ccc1Oc1nc2c(c(=O)n(C)c(=O)n2C)n1C (stereo not given) | 78.5% | 72.1% | 92.2% | 108% | 67.9% | 112% | 82.3% | 102% | 80.5 | 61.6% | 76.8% | 83.2% | 64.1% | 98.1% | 70.2% | 85.5% | 87.3% | 78.2%
4 | NNC(=O)CSc1nc2scc(-c3ccccc3)c2c(=O)n1-c1ccccc1 | 83% | 109% | 123% | 98% | 92.8% | 120% | 102% | 99.5% | 89.2 | 103% | 104% | 131% | 121% | 112% | 97.8% | 91.9% | 84.2% | 108%
5 | COc1cc2ncnc(Nc3ccc(S(=O)(=O)Nc4cc(C)on4)cc3)c2cc1OCCCN1CCN(c2ccc([N+](=O)[O-])cc2)CC1 | 114% | 109% | 104% | 106% | 111% | 99% | 108% | 103% | 101 | 106% | 102% | 109% | 103% | 105% | 106% | 109% | 111% | 106%
6 | Cc1ccc2c(C)c3c(ccc4ccccc43)c[n+]2c1 | 58.2% | 47.8% | 52.5% | 90.3% | 56.3% | 83.8% | 60.6% | 53.2% | 77.8 | 95.9% | -8.02% (active) | 37% | 83.2% | 83.1% | 35.7% | 81.7% | 72.6% | 28.6%
7 | CCC1=CC2CN(C1)Cc1c([nH]c3ccccc13)[C@@](C(=O)OC)(c1cc3c(cc1OC)N(C)[C@H]1[C@@](O)(C(=O)OC)[C@H](OC(C)=O)[C@]4(CC)C=CCN5CC[C@]31[C@@H]54)C2 (stereo not given in full) | 6.9% (active) | 31.4% | 21.3% | 15.6% | 29.6% | 7.75% (active) | 35.7% | -29.6% (active) | 29.1 | -16.1% (active) | 76.1% | -27.2% (active) | 2.28% (active) | 29.1% | 8.05% (active) | -9.83% (active) | -36% (active) | 0.29% (active)
8 | CC(SC(C)C(=O)N/N=C/c1cccc(Cl)c1)C(=O)N/N=C\c1cccc(Cl)c1 (stereo not given) | 15.8% | 64.4% | 68.1% | 115% | -11.1% (active) | 90.5% | 70.3% | -30.2% (active) | 86 | 94.5% | 87.8% | 102% | 72.8% | 27.7% | 49.1% | 2.39% (active) | 96.5% | 71.7%
9 | COc1cc(C2CC(c3ccccc3)=NN2C=O)ccc1Oc1ccnc2cc(Cl)ccc12 (stereo not given) | 50.4% | 32.1% | 38.7% | 84.2% | 35% | 86.6% | 80.1% | 69.9% | 76.2 | 22.9% | 33.6% | 46% | 36% | 87.9% | 50.5% | 54.7% | 87.4% | 49.9%
10 | CN(C)c1nc(-c2ccco2)n2nc(-c3ccc(Cl)cc3)cc2n1 | 52.7% | 74.8% | 50.8% | 90% | -10.2% (active) | 45.9% | 55.8% | 74.1% | 65.1 | 69% | 47.9% | 86.7% | 89.6% | 62.7% | 68.2% | 43.4% | 86% | 84.4%
11 | CCN1C(=O)C(C)C=C(C)C=C1C (stereo not given) | 110% | 115% | 102% | 106% | 119% | 106% | 106% | 92.6% | 102 | 119% | 102% | 124% | 114% | 114% | 106% | 112% | 103% | 100%
12 | CCCCCCCCCCCCC1CCC(=O)O1 (stereo not given) | 93.6% | 97.4% | 108% | 85.4% | 94.1% | 102% | 86.7% | 105% | 108 | 100% | 74.1% | 96.5% | 98.8% | 90.3% | 93.4% | 95.2% | 104% | 100%
13 | COc1ccc(CNc2c3ccccc3nc3ccc(OC)cc23)cc1 | -15.5% (active) | -47.7% (active) | 25.4% | 30.7% | 18.4% | 47.2% | 11.2% | 40.4% | 25.9 | 16.2% | 34.2% | 43% | 19% | 15.8% | -29.8% (active) | 12.7% | -57.6% (active) | 27.6%
14 | CCNCCCn1c2c(c3ccc(Cl)cc3c1=O)C(=O)c1cc(OC)cnc1-2 | -63.6% (active) | -48.8% (active) | -30.7% (active) | -11.9% (active) | 52.2% | -11% (active) | 44.7% | 39.1% | 58.8 | 35.5% | 16.6% | 39.8% | 68.1% | -64.5% (active) | -64.9% (active) | -95.8% (active) | 68% | 32.8%
15 | O=c1c2cc(Cl)ccc2oc2ccc(OCCCCCN3CCCCCC3)cc12 | 47.5% | 60.3% | 82.1% | 97.9% | 91.8% | 78.9% | 90.6% | 81.5% | 83 | 85.7% | 74.4% | 79% | 80.8% | 84.6% | 75.3% | 57.8% | 88.5% | 84.8%
16 | O=C1c2cccc3cccc(c23)C(=O)N1CCCCCCCCCCN1C(=O)c2cccc3cccc(c23)C1=O | 96.8% | 108% | 104% | 106% | 95% | 105% | 110% | 109% | 99.1 | 110% | 97.7% | 114% | 104% | 104% | 86.9% | 117% | 112% | 109%
17 | CCCCCCCCCCCCCCCCCC1=NCCN1CCO | 7.41% (active) | 78.9% | 70.5% | 82.7% | 115% | 97.9% | 25.7% | 77% | 85.8 | 84.5% | 95% | 91.5% | 101% | 65.2% | 74.3% | 65.1% | 61.3% | –
